Data published in PubChem BioAssay (EPA / NIEHS).
“And” between values parts separate entries of the source, which are not always exact repeats. Identical values can stand only once. Results filed as inconclusive are left out. The source made the active and inactive calls. Rule for the calls, unless noted: active = hit-call score of the fitted dose curve at least 0.9, where 1 is the maximum; inactive = score below 0.9.

Tests used:
[1] = BSK_3C_uPAR: BioMAP Diversity Plus: 3C Assay for Urokinase-type plasminogen activator receptor (uPAR) Biomarker Activity (AID 2282998); details: BioMAP 3C HUVEC, uPAR biomarker ELISA; actives raise or lower the signal
Method in brief: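 Primary human umbilical vein endothelial cells, 3C system; surface uPAR measured by ELISA 24 h after dosing. Cytotoxicity via SRB total protein in parallel cultures; bidirectional fit against DMSO.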

[2] = BSK_3C_VCAM1: BioMAP Diversity Plus: 3C Assay for Vascular cell adhesion molecule 1 (VCAM1) Biomarker Activity (AID 2282999); details: BioMAP 3C HUVEC, VCAM1 ELISA, cytokine-stimulated; actives raise or lower the signal
Method in brief: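 HUVEC primary cells, 24 h compound exposure; VCAM-1 by ELISA; gain/loss of signal fitted bidirectionally vs DMSO baseline.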

[3] = BSK_4H_Eotaxin3: BioMAP Diversity Plus: 4H Assay for Eotaxin 3 Biomarker Activity (AID 2283000); details: primary human endothelial cells (HUVEC); actives raise or lower the signal;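 for outcome: CCL26 protein level quantified by ELISA in parallel with SRB cytotoxicity check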
Method in brief: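 HUVEC, 24 h post-dose, ELISA for Eotaxin-3/CCL26. Gain or loss of signal fitted bidirectionally vs DMSO baseline.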

[4] = BSK_3C_Proliferation: Cell Proliferation Assessment in the BioMAP Diversity Plus: 3C Assay (AID 2283006); details: primary human endothelial cells (HUVEC);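 for AC50: potency may reflect either rise or fall in cell number versus DMSO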
Method in brief: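 Proliferation as total protein: sulforhodamine B (0.1%) stain of TCA-fixed subconfluent human umbilical vein endothelial cells, absorbance 560 nm, 48 h after dosing. Activity fitted in both directions against DMSO baseline.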

[5] = read-out: Interleukin-1 alpha (IL1a), IL1A (gene 3552); test: BSK_BE3C_IL1a: BioMAP Diversity Plus: BE3C Assay for Interleukin-1 alpha (IL1a) Biomarker Activity (AID 2283016); details: primary human bronchial epithelial cells; actives raise or lower the signal
Method in brief: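 IL-1a measured by ELISA after 24 h treatment of human primary bronchial epithelial cells, with gain or loss of signal fitted versus DMSO. Parallel cultures stained with SRB gauge overt cytotoxicity.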

[6] = read-out: Monocyte Chemoattractant Protein-1 (MCP1), CCL2 (gene 6347); test: BSK_3C_MCP1: BioMAP Diversity Plus: 3C Assay for Monocyte Chemoattractant Protein-1 (MCP1) Biomarker Activity (AID 2283017); details: primary human endothelial cells (HUVEC); actives raise or lower the signal
Method in brief: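 Primary human umbilical vein endothelial cells (3C system) were exposed to test chemical for 24 h, after which MCP-1 was quantified by ELISA. Activity was fitted bidirectionally against DMSO as negative control and baseline.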

[7] = read-out: Monocyte Chemoattractant Protein-1 (MCP1), CCL2 (gene 6347); test: BSK_4H_MCP1: BioMAP Diversity Plus: 4H Assay for Monocyte Chemoattractant Protein-1 (MCP1) Biomarker Activity (AID 2283018); details: primary human endothelial cells (HUVEC); actives raise or lower the signal
Method in brief: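 ELISA of MCP-1 (CCL2) 24 h after chemical dosing of HUVEC in the BioMAP 4H system. Gain or loss versus DMSO fitted; parallel SRB staining (560 nm) tracked overt cytotoxicity.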

[8] = read-out: Monokine induced gamma interferon (MIG), CXCL9 (gene 4283); test: BSK_3C_MIG: BioMAP Diversity Plus: 3C Assay for Monokine induced gamma interferon (MIG) Biomarker Activity (AID 2283021); details: primary human endothelial cells (HUVEC); actives raise or lower the signal;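 for AC50: MIG protein level measured by immunoassay in the treated endothelial cultures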
Method in brief: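 ELISA measurement of MIG in human umbilical vein endothelial cells 24 h after treatment. Cytotoxicity tracked by SRB staining in parallel cultures; gain or loss of signal fitted relative to DMSO.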

[9] = BSK_3C_SRB: Viability Assessment in the BioMAP Diversity Plus: 3C Assay (AID 2283023); details: primary human endothelial cells (HUVEC);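 note: fitted both ways against DMSO so a hit may be signal rise or drop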
Method in brief: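 Primary human umbilical vein endothelial cells in the 3C system were read 24 h after compound dosing. Total protein was stained with 0.1% sulforhodamine B after 10% TCA fixation and read at 560 nm, with bidirectional fitting against DMSO as baseline.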

[10] = BSK_4H_SRB: Viability Assessment in the BioMAP Diversity Plus: 4H Assay (AID 2283027); details: primary human endothelial cells (HUVEC);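 note: cells exposed to compound for 24 h before staining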;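 for AC50: curves fitted both ways versus DMSO so AC50 may be loss or gain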
Method in brief: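 HUVEC, 24 h post-dose; 10% TCA fix, 0.1% SRB stain, A560 nm. Total protein = overt cytotoxicity, parallel to biomarker read. Bidirectional fit vs DMSO baseline.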

[11] = BSK_BE3C_SRB: Viability Assessment in the BioMAP Diversity Plus: BE3C Assay (AID 2283028); details: primary human bronchial epithelial cells;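 for AC50: fitted both ways so AC50 may mark signal gain or loss versus DMSO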
Method in brief: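 Human primary bronchial epithelial cells were exposed to test chemicals for 24 h. Total protein in parallel cultures was then measured by staining with 0.1% sulforhodamine B after 10% TCA fixation, with absorbance read at 560 nm. Activity was fitted bidirectionally against DMSO.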

[12] = read-out: Monokine induced gamma interferon (MIG), CXCL9 (gene 4283); test: BSK_BE3C_MIG: BioMAP Diversity Plus: BE3C Assay for Monokine induced gamma interferon (MIG) Biomarker Activity (AID 2283035); details: primary human bronchial epithelial cells; actives raise or lower the signal
Method in brief: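 Dose cells (human primary bronchial epithelial), incubate 24 h, quantify MIG by ELISA, then fit concentration–response in both directions relative to DMSO control.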

[13] = read-out: Plasminogen activator inhibitor-1 (PAI1), SERPINE1 (gene 5054); test: BSK_BE3C_PAI1: BioMAP Diversity Plus: BE3C Assay for Plasminogen activator inhibitor-1 (PAI1) Biomarker Activity (AID 2283037); details: primary human bronchial epithelial cells; actives raise or lower the signal
Method in brief: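 PAI-1 was measured by ELISA in human primary bronchial epithelial cultures 24 h after chemical dosing, with cytotoxicity checked by SRB total-protein staining in parallel cultures. Activity was fitted in both directions relative to DMSO.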

[14] = read-out: Tissue plasminogen activator (tPA), PLAT (gene 5327); test: BSK_BE3C_tPA: BioMAP Diversity Plus: BE3C Assay for Tissue plasminogen activator (tPA) Biomarker Activity (AID 2283041); details: primary human bronchial epithelial cells; actives raise or lower the signal;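 for outcome: tPA level quantified by ELISA one day after compound addition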
Method in brief: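 tPA measured by ELISA 24 h after dosing human primary bronchial epithelial cells (BE3C system). Changes in either direction were fitted against DMSO. Parallel cultures were stained with SRB to flag overt cytotoxicity.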

[15] = read-out: Interleukin-8 (IL8), CXCL8 (gene 3576); test: BSK_CASM3C_IL8: BioMAP Diversity Plus: CASM3C Assay for Interleukin-8 (IL8) Biomarker Activity (AID 2283042); details: primary human coronary artery smooth muscle cells; actives raise or lower the signal;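 note: IL-8 protein level quantified by ELISA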
[16] = ATG_GATA_CIS: Attagene CIS-FACTORIAL HepG2 Assay for human GATA Binding Protein (AID 2282944); details: HepG2 GATA cis-element reporter, Attagene multiplex mRNA; actives raise or lower the signal
Method in brief: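 HepG2 cells transiently transfected with multiplexed cis-element reporter units measure endogenous GATA activity; after 24 h compound exposure, reporter mRNA quantified by RT-PCR and capillary electrophoresis. Changes fitted in both directions vs DMSO.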

[17] = target: Transcription factor Sp1 (Homo sapiens) (UniProt P08047); test: ATG_Sp1_CIS: Attagene CIS-FACTORIAL HepG2 Assay for human Specificity Protein 1 (Sp1) (AID 2282961); details: HepG2 Sp1 cis-reporter transcription, actives raise or lower the signal
Method in brief: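 Measures mRNA induction of an Sp1-linked reporter in HepG2 cells 24 h post-dosing. Multiplexed reporters read by RT-PCR and capillary electrophoresis; DMSO serves as negative control and baseline.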

[18] = ATG_TAL_CIS: Attagene CIS-FACTORIAL HepG2 Assay for human TAL Basal Promoter (AID 2282966); details: HepG2 Attagene cis-factorial TAL promoter reporter; actives raise or lower the signal;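 note: background control endpoint measuring basal TAL promoter reporter mRNA not a specific factor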
Method in brief: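 Transiently transfected HepG2 (cis-regulated reporter units), 24 h treatment, mRNA read by fluorescent CE after RT-PCR; bidirectional fit, DMSO baseline.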

[19] = target: Oxysterols receptor LXR-alpha (Homo sapiens) (UniProt Q13133); test: ATG_LXRa_TRANS: Attagene TRANS-FACTORIAL HepG2 Assay for human Liver X Receptor alpha (LXRa) (AID 2282980; active = hit-call score of the fitted dose curve at least 0.9, where 1 is the maximum); details: HepG2 Attagene TRANS reporter, LXRa transactivation
Method in brief: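 HepG2 cells were transiently transfected with multiplexed reporter units driven by chimeric LXRa–GAL4 fusion proteins, then dosed for 24 h. Reporter mRNA was quantified by RT-PCR, fluorescent labelling and capillary electrophoresis; gain of signal fitted against DMSO baseline.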

[20] = target: human Peroxisome Proliferator-activated Receptor alpha (PPARa), PPARA (gene 5465) (UniProt Q07869); test: ATG_PPARa_TRANS: Attagene TRANS-FACTORIAL HepG2 Assay for human Peroxisome Proliferator-activated Receptor alpha (PPARa) (AID 2283001; active = hit-call score of the fitted dose curve at least 0.9, where 1 is the maximum;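 for AC50: potency for gain of reporter signal over DMSO so agonist or activator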)
Method in brief: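 HepG2, transient MRTU transfection, 24 h treatment. RT-PCR → FAM labelling → capillary electrophoresis. Fit vs DMSO, positive direction.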

Sequence of human Peroxisome Proliferator-activated Receptor alpha (PPARa), PPARA (gene 5465) (Q07869 whole entry, looked up): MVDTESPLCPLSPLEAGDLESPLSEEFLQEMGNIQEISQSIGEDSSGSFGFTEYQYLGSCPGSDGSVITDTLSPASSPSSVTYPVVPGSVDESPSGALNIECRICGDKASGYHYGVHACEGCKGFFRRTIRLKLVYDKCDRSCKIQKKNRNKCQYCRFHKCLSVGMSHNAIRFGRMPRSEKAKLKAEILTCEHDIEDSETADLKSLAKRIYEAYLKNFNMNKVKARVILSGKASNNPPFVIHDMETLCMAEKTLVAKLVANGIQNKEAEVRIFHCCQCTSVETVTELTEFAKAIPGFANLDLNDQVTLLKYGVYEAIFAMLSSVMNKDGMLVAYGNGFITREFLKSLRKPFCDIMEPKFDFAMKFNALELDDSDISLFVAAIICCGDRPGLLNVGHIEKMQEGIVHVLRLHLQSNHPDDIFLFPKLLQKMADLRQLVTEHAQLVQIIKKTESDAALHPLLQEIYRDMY
Sequence of Transcription factor Sp1 (Homo sapiens) (P08047 whole entry, looked up): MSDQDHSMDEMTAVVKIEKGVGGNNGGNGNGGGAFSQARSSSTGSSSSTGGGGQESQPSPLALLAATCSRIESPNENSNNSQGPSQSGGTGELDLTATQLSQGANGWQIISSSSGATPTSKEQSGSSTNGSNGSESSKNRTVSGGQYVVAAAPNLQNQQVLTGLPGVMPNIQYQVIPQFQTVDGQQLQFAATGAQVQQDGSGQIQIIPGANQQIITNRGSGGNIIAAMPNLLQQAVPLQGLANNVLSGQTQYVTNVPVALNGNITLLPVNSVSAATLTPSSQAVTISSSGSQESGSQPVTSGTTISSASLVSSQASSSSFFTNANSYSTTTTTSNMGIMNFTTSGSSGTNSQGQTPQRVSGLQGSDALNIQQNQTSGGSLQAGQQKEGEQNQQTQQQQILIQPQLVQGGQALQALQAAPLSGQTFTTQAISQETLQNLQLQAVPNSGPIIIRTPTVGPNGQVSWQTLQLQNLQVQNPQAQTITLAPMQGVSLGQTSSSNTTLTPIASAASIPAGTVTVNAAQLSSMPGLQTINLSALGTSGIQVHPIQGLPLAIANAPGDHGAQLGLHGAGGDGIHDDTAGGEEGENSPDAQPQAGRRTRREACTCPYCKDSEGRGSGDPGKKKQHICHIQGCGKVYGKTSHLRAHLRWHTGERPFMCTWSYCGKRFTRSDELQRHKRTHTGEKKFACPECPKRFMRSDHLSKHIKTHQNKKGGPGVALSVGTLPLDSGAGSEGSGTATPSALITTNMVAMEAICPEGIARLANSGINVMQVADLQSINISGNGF
Sequence of Oxysterols receptor LXR-alpha (Homo sapiens) (Q13133 whole entry, looked up, the tested form may be a part): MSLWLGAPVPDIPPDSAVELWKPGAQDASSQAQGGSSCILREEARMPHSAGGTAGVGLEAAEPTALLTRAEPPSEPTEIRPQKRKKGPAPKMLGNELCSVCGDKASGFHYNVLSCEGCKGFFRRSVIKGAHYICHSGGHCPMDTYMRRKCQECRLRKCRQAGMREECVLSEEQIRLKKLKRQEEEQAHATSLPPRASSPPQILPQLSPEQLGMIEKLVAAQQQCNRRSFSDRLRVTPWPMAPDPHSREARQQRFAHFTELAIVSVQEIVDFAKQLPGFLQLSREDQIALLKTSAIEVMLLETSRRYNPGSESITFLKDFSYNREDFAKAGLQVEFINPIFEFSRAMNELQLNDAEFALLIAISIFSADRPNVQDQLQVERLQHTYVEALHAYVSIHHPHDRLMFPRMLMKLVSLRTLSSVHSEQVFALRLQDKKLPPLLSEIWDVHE

## CCCCC(CC)COC(=O)C=Cc1ccc(OC)cc1 (stereo not drawn)
[1]
  AC50: 35.3 µM (active) and 26.2 µM (active)
[2]
  outcome: inactive
[3]
  AC50: 24.2 µM (active) and 18.9 µM (active)
[4]
  AC50: 32.7 µM (active) and 27.1 µM (active)
[5]
  outcome: inactive
[6]
  AC50: 33 µM (active)
[7]
  AC50: 20 µM (active) and 27.4 µM (active)
[8]
  outcome: inactive
[9]
  AC50: 31.8 µM (active) and 31.4 µM (active)
[10]
  AC50: 39 µM (active) and 36.8 µM (active)
[11]
  outcome: inactive
[12]
  outcome: inactive
[13]
  outcome: inactive
[14]
  outcome: inactive
[15]
  outcome: inactive

## OC(C(F)(F)F)(C(F)(F)F)C(O)(C(F)(F)F)C(F)(F)F
[1]
  AC50: 13.8 µM (active) and 10.7 µM (active)
[2]
  AC50: 38.6 µM (active) and 42.1 µM (active)
[3]
  AC50: 22.3 µM (active) and 27.4 µM (active)
[4]
  AC50: 22.1 µM (active) and 21.6 µM (active)
[5]
  AC50: 31.6 µM (active) and 31.3 µM (active)
[6]
  AC50: 49.9 µM (active) and 50.5 µM (active)
[7]
  AC50: 21.5 µM (active) and 10.1 µM (active)
[8]
  AC50: 43.7 µM (active) and 50.9 µM (active)
[9]
  AC50: 30 µM (active) and 27.7 µM (active)
[10]
  AC50: 27.5 µM (active) and 26 µM (active)
[11]
  AC50: 48 µM (active) and 48.9 µM (active)
[12]
  AC50: 54.8 µM (active) and 54.6 µM (active)
[13]
  AC50: 13.9 µM (active) and 12.5 µM (active)
[14]
  AC50: 17 µM (active) and 16 µM (active)
[15]
  outcome: inactive

## C1CN(CCOCCN2CCOCC2)CCO1
[1]
  outcome: inactive
[2]
  outcome: inactive
[3]
  outcome: inactive
[4]
  outcome: inactive
[5]
  outcome: inactive
[6]
  outcome: inactive
[7]
  outcome: inactive
[8]
  outcome: inactive
[9]
  outcome: inactive
[10]
  outcome: inactive
[11]
  outcome: inactive
[12]
  outcome: inactive
[13]
  outcome: inactive
[14]
  outcome: inactive
[15]
  outcome: inactive

## CCCCCCOC(=O)CCCCCCCC(=O)OCCCCCC
[16]
  outcome: inactive
[17]
  outcome: inactive
[18]
  outcome: inactive
[19]
  outcome: inactive
[20]
  outcome: inactive

## CCC[Si](OC(C)=O)(OC(C)=O)OC(C)=O
[1]
  outcome: inactive
[2]
  outcome: inactive
[3]
  outcome: inactive
[4]
  outcome: inactive
[5]
  outcome: inactive
[6]
  outcome: inactive
[7]
  outcome: inactive
[8]
  outcome: inactive
[9]
  outcome: inactive
[10]
  outcome: inactive
[11]
  outcome: inactive
[12]
  outcome: inactive
[13]
  outcome: inactive
[14]
  outcome: inactive
[15]
  outcome: inactive

## C[Si](C)(C)O[Si](C)(C)O[Si](C)(C)C
[16]
  outcome: inactive
[18]
  outcome: inactive
[19]
  outcome: inactive
[20]
  outcome: inactive

## CCCC[N+]1(C)CCCC1
[16]
  outcome: inactive
[17]
  outcome: inactive
[18]
  outcome: inactive
[19]
  outcome: inactive
[20]
  outcome: inactive

## CC/C=C\CCO
[17]
  outcome: inactive
[18]
  outcome: inactive
[20]
  outcome: inactive

## Cc1c(C(N)=O)cc([N+](=O)[O-])cc1[N+](=O)[O-]
[1]
  outcome: inactive
[2]
  outcome: inactive
[3]
  outcome: inactive
[4]
  outcome: inactive
[5]
  outcome: inactive
[6]
  outcome: inactive
[7]
  outcome: inactive
[8]
  outcome: inactive
[9]
  outcome: inactive
[10]
  outcome: inactive
[11]
  outcome: inactive
[12]
  outcome: inactive
[13]
  outcome: inactive
[14]
  outcome: inactive
[15]
  outcome: inactive

## COc1cc(CNC(=O)CCCC/C=C/C(C)C)ccc1O
[1]
  outcome: inactive
[2]
  outcome: inactive
[3]
  outcome: inactive
[4]
  AC50: 8.93 µM (active) and 9.17 µM (active)
[5]
  outcome: inactive
[6]
  outcome: inactive
[7]
  outcome: inactive
[8]
  outcome: inactive
[9]
  outcome: inactive
[10]
  outcome: inactive
[11]
  outcome: inactive
[12]
  outcome: inactive
[13]
  outcome: inactive
[14]
  outcome: inactive
[15]
  outcome: inactive

## F[B-](F)(F)F
[17]
  outcome: inactive
[18]
  outcome: inactive
[19]
  outcome: inactive

## CN(C)N=Nc1ccccc1
[17]
  outcome: inactive
[18]
  outcome: inactive
[19]
  outcome: inactive
[20]
  outcome: inactive

## CCCc1c(OCCCCc2nn[nH]n2)ccc(C(C)=O)c1O
[16]
  outcome: inactive
[18]
  outcome: inactive
[19]
  outcome: inactive
[20]
  AC50: 27.7 µM (active)
